Source: PubChem BioAssay
Hits are enriched below; roughly 4.1% of the tested compounds scored in any of these assays.
hgDAF-12 ag: hgDAF-12 agonism, primary luciferase screen; 370,000 compounds, 1.8% hits; HEK293 GAL4-hgDAF12 UAS-luciferase reporter, agonist luminescence; normalized to butyrate control; AID 687014; activation, % at 6.8 µM;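 active = activation above a cutoff set at the mean of all screened compounds plus 3 SD, cut at about 10% in these data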;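 also: 0% = DMSO wells and 100% = sodium butyrate wells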
DAX1 inh-1: inhibitors of human orphan nuclear receptor DAX1 (NR0B1). HEK293 Gal4-DAX1 luciferase reporter, luminescence. inhibition, % at 6.75 µM. 340,000 compounds, 0.99% hits. AID 504766;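 active = inhibition above the mean over all tested compounds plus 3 SD, cut at about 4.2% in these data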;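 also: 0% = DAX1-transfected cells with DMSO and 100% = empty-vector control cells with DMSO; inhibition shows as a rise in luminescence from relieved DAX1 repression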
Target sequence (P51843 207-470 limits assumed): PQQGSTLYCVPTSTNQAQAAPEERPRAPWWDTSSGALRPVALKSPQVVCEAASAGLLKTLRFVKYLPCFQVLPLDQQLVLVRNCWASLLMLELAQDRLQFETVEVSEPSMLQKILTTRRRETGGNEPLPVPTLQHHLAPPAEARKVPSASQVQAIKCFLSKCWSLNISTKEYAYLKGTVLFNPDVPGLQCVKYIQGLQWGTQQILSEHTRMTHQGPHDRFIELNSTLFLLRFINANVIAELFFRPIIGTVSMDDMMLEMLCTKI
DAX1 inh-2: blocks DAX1 repression of SF-1 activated StAR promoter. 370,000 compounds, 1.1% hits. HEK293T StAR-luciferase reporter, SF-1/DAX-1 repression relief. inhibition, % at 6.8 µM. AID 652010;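 active = inhibition above the mean over all tested compounds plus 3 SD, cut at about 3.6% in these data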;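 also: 0% = DAX-1 cells with DMSO and 100% = cells lacking DAX-1 with DMSO; higher inhibition means more luminescence from relief of DAX-1 repression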
hcDAF12 agonist: activates DAF-12 receptor from parasite H. contortus. HEK293 hcDAF-12 lit1-tk-luc reporter, luminescence; 0% DMSO, 100% Δ7-dafachronic acid. activation, % at 6.8 µM. 370,000 compounds, 1.4% hits;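 active = activation above the mean of all tested compounds plus 3 SD, cut at about 5.5% in these data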;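 also: 100% = response to 3 µM Δ7-dafachronic acid high control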
ssDAF12 agonist: activators of S. stercoralis DAF-12 nuclear receptor; HEK293 ssDAF-12/GRIP1 lit1-tk-luc reporter, luminescence; % of 3 µM dafachronic acid response; activation, % at 6.8 µM; 370,000 compounds, 1% hits; AID 652126;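 active = activation above the mean over all tested compounds plus 3 SD, cut at about 0.9% in these data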;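 also: 0% = DMSO-only wells and 100% = 3 µM delta7-dafachronic acid wells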
The depositor's hits bear a star; . = no result given.

SMILES	hgDAF-12 ag	DAX1 inh-1	DAX1 inh-2	hcDAF12 agonist	ssDAF12 agonist
COc1cc(-c2cc(NC=O)c3ncc(-c4ccc(C(C)=O)cc4)n3c2)ccc1O	10.5*	.	-1.4	-2.8	-1.4
O=C(NCCC(=O)N1CCN(c2ccccc2F)CC1)c1ccco1	1.2	0.0	3.7*	1.1	-0.7
COc1ccc(C(=O)N(C)Cc2cnn(Cc3ccccc3)c2)cc1S(=O)(=O)N1CCOCC1	-0.7	-1.5	-3.5	0.1	-1.0
Cc1cccc(-n2nnc(C(=O)Nc3ccc(F)cc3)c2N)c1	11.6*	0.9	2.4	3.4	-0.2
Cn1c(-c2ccc(F)cc2)cnc1SCC(=O)N1CCCc2ccccc21	0.2	1.2	0.1	-2.0	-0.9
COC(=O)c1sc2nc(-c3ccco3)ccc2c1N	10.7*	2.7	3.0	2.7	0.0
Cc1cc2c(nc1C)CCCN2Cc1ccc(Br)cc1	1.0	.	-0.9	3.4	-0.4
COC(=O)[C@]12C[C@H](CC(=O)N3CCCCC3)C(=O)N(CCc3ccc(OC)c(OC)c3)C1=C[C@H](C(C)(C)C)O[C@@H]2C	-1.0	.	-1.2	3.6	-1.4
CCNc1nc(NCC)nc(N(C)N)n1	-0.7	-1.1	-0.2	-0.7	-1.4
O=C(NNC(=O)c1c(O)c2ccccc2[nH]c1=O)c1ccccc1Br	0.9	0.1	0.0	2.0	0.9*
CCC(C)(C(=O)NC1CCCC1)N(C(=O)Cc1cccs1)c1c(C)n(C)n(-c2ccccc2)c1=O (centres undefined)	-1.9	-0.3	-0.8	-0.2	-1.4
CCN(CC)C(=O)Cn1cc(S(=O)(=O)CC(=O)Nc2ccc3c(c2)OCCO3)c2ccccc21	1.5	1.4	-0.2	-0.1	2.0*
CCCCCCCCN1C(=O)[C@@H](CC(=O)N2CCSCC2)C[C@@]2(C(=O)OC)C1=C[C@H](C1CCCC1)O[C@@H]2C	3.9	.	1.2	-0.1	-1.1
O=C(CCc1c[nH]c2ccccc12)N=Nc1c(O)[nH]c2ccccc12	0.4	-1.0	-0.7	-2.2	-1.4
COc1cccc2c1OCC(C(=O)Nc1nccs1)=C2	12.9*	2.6	1.5	3.5	-0.2
Cc1ccc(OCC(=O)c2c[nH]c3ccccc23)c([N+](=O)[O-])n1	4.0	2.8	1.6	6.3*	0.9
O=C(NN=Cc1c[nH]c2ccccc12)NN=Cc1c[nH]c2ccccc12	-1.8	-0.5	-0.5	1.9	0.6
COc1cc(-c2cnc3c(NC(C)=O)cc(-c4ccc(N5CCN(C)CC5)cc4)cn23)cc(OC)c1OC	-9.7	.	-4.1	-4.8	-2.5
Cc1cccc(OCC(=O)Nc2ccc3c(c2)nc(CCN2CCN(C)CC2)n3C)c1	0.0	4.9*	0.3	-1.0	-1.1
CN(CCO)C1CN(Cc2cn(Cc3ccccc3C(F)(F)F)nn2)S(=O)(=O)C1 (centres undefined)	2.5	.	-1.0	-2.5	-0.8
CCc1ccc(NC(=S)N2CCN(C)CC2)cc1	0.5	1.0	2.7	3.6	-0.6
Cc1ccccc1OCCCCn1cnc2ccccc21	-5.2	-4.5	-2.4	-3.0	-2.1
CC(=O)c1ccc(-c2cccc3nccn23)cc1	1.6	.	0.7	-2.5	-0.8
CC[C@H](C)[C@H]1CNC(=O)C(=O)N1CC1CCN(CC(C)C)CC1	-1.3	.	-1.2	-1.6	-1.1
O=S(=O)(c1cccs1)N1CN(Cc2ccco2)c2nc3ccccc3nc21	1.6	3.0	-0.7	-0.1	0.9*
SMILES	hgDAF-12 ag	DAX1 inh-1	DAX1 inh-2	hcDAF12 agonist	ssDAF12 agonist
c1ccc2c(c1)CCc1c(-c3ccncc3)n[nH]c1-2	0.6	2.3	-2.8	3.7	1.6*
CN(C)CCCNc1cc(C(C)(C)C)nc2c(-c3ccccc3)cnn12	8.2	4.7*	0.7	2.2	1.3*
COc1ccc(C2N(c3ccc(C)cc3)CCN2c2ccc(C)cc2)cc1O	0.5	4.9*	0.5	-1.9	-0.9
Cc1ccc(-n2c(SCC(=O)c3ccccc3Br)nnc2-c2ccncc2)cc1	-1.3	.	-0.1	-1.8	-1.0
COc1ccc(C2CC(=O)C(c3ccc(C(C)=O)cc3)=CN2Cc2ccccc2)cc1 (centres undefined)	-1.1	.	-0.1	-0.1	-1.0
NC(=O)c1ccccc1-c1noc(-c2ccccc2F)n1	9.0	.	.	0.4	-1.1
COC(=O)c1ccc(NC(=O)COC(=O)CSc2nc(C)cc(C)n2)cc1	1.2	-0.1	-0.7	-1.3	-1.1
